MITF TRPM1 inh: inhibitors of MITF-driven TRPM1 promoter in melanoma cells; AID 488899; inhibition, % at 12.5 µM; actives 0.83% (n = 330,000); SK-MEL-5 TRPM1 promoter luciferase, 24 h;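 active means mean inhibition across replicates of 60% or more, whatever share of single replicates reaches that level; inconclusive means some that reach 60%, reason not given; inactive means mean inhibition across replicates below 60%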
TWEAK-Fn14 inh: TWEAK-Fn14 signaling inhibition. TWEAK-stimulated Fn14 reporter cells, luciferase luminescence, 8 h. actives 2% (n = 360,000). inhibition, % at 10 µM. AID 1159606; in the data active means inhibition above about 50%
LMP1 NFkB inh: inhibitors of Epstein-Barr LMP1-induced NF-kappaB reporter; LMP1-induced NF-kappaB luciferase reporter cells, luminescence; AID 504558; inhibition, % at 12.5 µM; actives 0.69% (n = 350,000); in the data active means inhibition above about 41%; inconclusive means no clear call, values can overlap the other calls
TROY NFkB inh: inhibitors of TROY-dependent NF-kB signaling; Q293 LMP1-TROYcd NF-kB luciferase reporter, 4 h; inhibition, % at 10 µM; actives 0.98% (n = 360,000);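 active means compounds whose plate-normalised and pattern-corrected inhibition of the luciferase reporter signal at the single screening dose is 50% or more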
HIF-2a block: HIF-2a inhibition. 786-0 RCC cells HIF-2a reporter, luciferase luminescence, overnight. inhibition, % at 18.8 µM. actives 0.72% (n = 360,000);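 active means inhibition of the luminescence signal of 40% or more relative to plate controls, in a single-dose primary screen at 18.75 µM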
Peg3 prom inh: Peg3 promoter activity inhibition; HeLa PEG-Prom luciferase reporter, luminescence, overnight; actives 1.7% (n = 360,000); AID 588405; inhibition, % at 20 µM;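 active means inhibition of at least 50% at 20 µM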
Mdm2 MdmX conf: confirmation of inhibitors of human Mdm2/MdmX interaction, set 2; actives 99% (n = 740); SaOS-2 split-luciferase Mdm2/MdmX complementation, luminescence; shares compounds with HIF-2a block; inhibition, % at 8 µM;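 active means mean inhibition of the luminescence signal across two replicates at or above 26 percent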
Target sequence (O15151 whole entry, looked up): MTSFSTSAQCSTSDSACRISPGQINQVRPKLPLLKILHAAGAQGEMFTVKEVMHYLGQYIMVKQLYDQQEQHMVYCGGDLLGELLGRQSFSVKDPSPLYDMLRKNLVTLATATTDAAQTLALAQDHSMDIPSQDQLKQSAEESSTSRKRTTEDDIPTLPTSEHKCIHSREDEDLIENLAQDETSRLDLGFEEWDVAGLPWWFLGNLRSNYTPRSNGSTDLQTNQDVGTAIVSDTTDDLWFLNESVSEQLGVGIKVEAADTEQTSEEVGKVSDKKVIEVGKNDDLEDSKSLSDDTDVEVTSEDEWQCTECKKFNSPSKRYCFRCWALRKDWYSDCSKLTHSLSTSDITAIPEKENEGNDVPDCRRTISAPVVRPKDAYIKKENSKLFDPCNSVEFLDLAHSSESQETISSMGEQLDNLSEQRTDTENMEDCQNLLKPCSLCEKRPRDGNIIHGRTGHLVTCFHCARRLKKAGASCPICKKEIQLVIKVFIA
Target sequence (Q00987 whole entry, looked up): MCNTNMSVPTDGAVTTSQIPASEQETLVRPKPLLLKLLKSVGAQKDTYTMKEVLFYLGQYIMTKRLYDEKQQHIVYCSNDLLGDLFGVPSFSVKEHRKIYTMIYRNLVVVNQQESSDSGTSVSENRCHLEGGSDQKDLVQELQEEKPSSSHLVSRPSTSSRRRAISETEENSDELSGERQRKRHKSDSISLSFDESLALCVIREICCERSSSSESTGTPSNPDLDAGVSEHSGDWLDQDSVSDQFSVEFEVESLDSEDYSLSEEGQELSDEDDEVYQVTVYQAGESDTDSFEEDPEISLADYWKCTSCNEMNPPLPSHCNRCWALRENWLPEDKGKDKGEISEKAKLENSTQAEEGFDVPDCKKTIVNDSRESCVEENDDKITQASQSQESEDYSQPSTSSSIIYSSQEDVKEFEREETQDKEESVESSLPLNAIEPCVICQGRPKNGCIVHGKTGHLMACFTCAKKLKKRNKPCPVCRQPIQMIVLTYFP
HIF-2a inh conf: confirmation of HIF-2a inhibitors; AID 651580; actives 56% (n = 1,800); 786-0 RCC cells, HIF-2a luciferase reporter luminescence, overnight; inhibition, % at 18.8 µM; shares compounds with HIF-2a block;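 active means mean inhibition across four replicates of at least 40 percent at the single tested concentration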
HIF-1a cs: counter-screen for HIF-2a inhibitors: HIF-1a inhibition in MiaPaCa-2 cells; inhibition, % at 18.8 µM; actives 72% (n = 1,800); shares compounds with HIF-2a block; AID 651589; MiaPaCa-2 HIF-1a luciferase reporter, desferoxamine, overnight;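 active means mean inhibition of the reporter signal across four replicates at the single tested dose of 50% or more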
Each line names hits and unclear results; the compound was inactive in the other large screens (follow-up assays come after a bar, where shown). Compounds with a hit are over-represented: about 4% of the library has one in this group of screens.

Cc1ccccc1NC(=S)N1CCN(c2ccccc2)CC1	none
O=[N+]([O-])c1ccc(Sc2cccc3cccnc23)c([N+](=O)[O-])c1	MITF TRPM1 inh 76, TWEAK-Fn14 inh 64, Peg3 prom inh 97 | Mdm2 MdmX conf 83
Nc1ccc(-c2nnn(CC(=O)N3CCCCC3)n2)cc1	HIF-2a block 49 | HIF-2a inh conf 48 | HIF-1a cs inactive
CC(=O)Nc1ccc(-c2ccnc3c2CC(C(=O)Nc2cccc(N(C)C)c2)O3)cc1 (stereo not drawn)	none (no result: MITF TRPM1 inh, LMP1 NFkB inh)
CC(=O)NS(=O)(=O)c1ccc(NC(=O)c2cccc(S(=O)(=O)N3CCc4ccccc43)c2)cc1	none
Cc1cccc(-c2nnc(SCCC(=O)N3CCOCC3)o2)c1	HIF-2a block 49 | HIF-2a inh conf 53 | HIF-1a cs inactive
CCOC(=O)C(C)/C(C)=N/NC(N)=S (stereo not drawn)	none
O=C(O)CN(c1cccc(C(F)(F)F)c1)S(=O)(=O)c1ccccc1	none
Cc1ccc(NC(=O)c2ccc([N+](=O)[O-])o2)cc1S(=O)(=O)N1CCOCC1	MITF TRPM1 inh 83.8, HIF-2a block 55.1, Peg3 prom inh 102.0 | HIF-2a inh conf inactive | HIF-1a cs 80.1
O=C(O)CCSc1nc2ccccc2s1	TWEAK-Fn14 inh 92, TROY NFkB inh 69, HIF-2a block 89 | HIF-2a inh conf 97 | HIF-1a cs 92
COCC(=O)N1CCC(Oc2ccc(C(=O)N(C)C(C)c3ccon3)cc2)CC1 (stereo not drawn)	none
O=C(NCc1ccccn1)c1ccccc1OCc1ccc(Cl)cc1Cl	none
CCc1nc2ccc(C(=O)NC3CCN(Cc4ccccc4)CC3)cn2c1N(C)Cc1ccc(N(C)C)cc1	none (no result: MITF TRPM1 inh, LMP1 NFkB inh)
O=C(Nc1cccc(S(=O)(=O)N2CCCCC2)c1)c1ccc([N+](=O)[O-])o1	MITF TRPM1 inh 80.1, HIF-2a block 64.0, Peg3 prom inh 53.3 | HIF-2a inh conf inactive | HIF-1a cs 104.2
Cc1ccccc1N(Cc1cc(=O)[nH]c2ccccc12)C(=O)CCl	TWEAK-Fn14 inh 70, Peg3 prom inh 58 | Mdm2 MdmX conf 102
COc1ccc(CC(=O)O/N=C(\N)c2ccccn2)cc1	none
COC(=O)c1ccc2nc(Nc3nc4c(F)cc(F)cc4s3)sc2c1	MITF TRPM1 inh 95, TWEAK-Fn14 inh 105, TROY NFkB inh 92, HIF-2a block 90, Peg3 prom inh 75 | HIF-2a inh conf 94 | HIF-1a cs 90
COc1cc(CCC(=O)NCCc2ccc(F)cc2)cc(OC)c1OC	none
COC(=O)c1cc(NC(=O)Nc2ccccc2)ccc1Cl	none
COC(=O)CC1(C(=O)OC)Nc2cc(Cl)c(Cl)cc2S(=O)(=O)N1O (stereo not drawn)	none (no result: MITF TRPM1 inh)
CC(C)C(=O)N1CCN(c2ccc(NC(=O)c3ccc([N+](=O)[O-])o3)cc2Cl)CC1	MITF TRPM1 inh 85.2, HIF-2a block 91.1, Peg3 prom inh 108.8 | HIF-2a inh conf 80.1 | HIF-1a cs 99.3
CC1ON=C(c2ccccn2)N(Cc2ccc(S(C)(=O)=O)cc2)C1=O (stereo not drawn)	none (no result: MITF TRPM1 inh, LMP1 NFkB inh)
O=C(CN1C(=O)C(=O)N(C2CCCC2)C1=O)Nc1cc(Cl)ccc1[N+](=O)[O-]	none
C=CCn1c(C)cc(C2=NNC(=Nc3ccc(C)cc3)SC2)c1C	none
CC(=O)Cn1ncc(Br)c(Br)c1=O	MITF TRPM1 inh 99.3, TWEAK-Fn14 inh 86.1, TROY NFkB inh 64.8, HIF-2a block 97.0, Peg3 prom inh 97.6 | HIF-2a inh conf 94.6 | HIF-1a cs 105.0
Cc1ccc(-c2nc3ncccc3o2)cc1NC(=O)c1ccc([N+](=O)[O-])o1	MITF TRPM1 inh 81.5, HIF-2a block 53.5, Peg3 prom inh 56.8 | HIF-2a inh conf inactive | HIF-1a cs 102.1
CN(C)CCNC(=O)c1cccc(-c2cc(NC=O)c3ncc(-c4cccc(C(F)(F)F)c4)n3c2)c1	HIF-2a block 95, Peg3 prom inh 98 (no result: MITF TRPM1 inh, LMP1 NFkB inh) | HIF-2a inh conf inactive | HIF-1a cs 106
Cc1ccc(C)c(CC(=O)N2CCCC(c3cc(C(=O)NCc4cccnc4)no3)C2)c1 (stereo not drawn)	none (no result: MITF TRPM1 inh, LMP1 NFkB inh)
Cc1cccc(-c2cc(NC=O)c3ncc(-c4cccc(C(=O)N(C)C)c4)n3c2)c1	none (no result: MITF TRPM1 inh, LMP1 NFkB inh)
O=[N+]([O-])c1c(NCCCO)cc(Sc2ccc(Cl)cc2)c2nonc12	MITF TRPM1 inh 92.2, LMP1 NFkB inh 47.6, TROY NFkB inh 79.3, HIF-2a block 95.8, Peg3 prom inh 98.4 | HIF-2a inh conf 51.6 | HIF-1a cs 106.2
CC(=O)n1cc(N(C(=O)CCl)c2ccc(Cl)cc2)c2ccccc21	TWEAK-Fn14 inh 64, HIF-2a block 83, Peg3 prom inh 108 (no result: MITF TRPM1 inh, LMP1 NFkB inh) | HIF-2a inh conf 98 | HIF-1a cs 108
O=[N+]([O-])c1cc(N=Nc2ccc3ccccc3c2)ccc1O	none
COc1ccc(C(=O)NCC(=O)OCC(=O)NCCC2=CCCCC2)cc1	none
CCCCC(NC(=O)CCc1c(C)c2cc3c4c(oc3c(C)c2oc1=O)CCCC4)C(=O)O (stereo not drawn)	HIF-2a block 53 | HIF-2a inh conf 55 | HIF-1a cs inactive
C=CC(=O)Nc1ccc(Nc2nc(NC3CCC(N(C)C)CC3)nc3c2ncn3C(C)C)cc1 (stereo not drawn)	MITF TRPM1 inh 86.5, TWEAK-Fn14 inh 95.4, LMP1 NFkB inh 79.1, TROY NFkB inh 71.2, HIF-2a block 75.6, Peg3 prom inh 107.1 | Mdm2 MdmX conf 103.0
CCC(=O)Nc1ccc(S(=O)(=O)NC[C@H]2O[C@@H](n3cc(C)c(=O)[nH]c3=O)C[C@@H]2O)cc1	none (no result: MITF TRPM1 inh)
COCC(=O)N1CCC(Oc2ccc(C(=O)NC3Cc4ccccc4C3)cc2)CC1	HIF-2a block 44 | HIF-2a inh conf 43 | HIF-1a cs inactive
COc1ccc2nc(C(c3ccc(C)cc3)n3c(-c4ccccc4Br)nc4ccccc43)[nH]c2c1 (stereo not drawn)	none (no result: MITF TRPM1 inh, LMP1 NFkB inh)
COc1cc(/C=N/Nc2cccc(C)c2)ccc1OC(=O)c1ccco1	none
Cc1ccc(NC(=O)/C=C/c2ccc([N+](=O)[O-])s2)c(C)c1	MITF TRPM1 inh 109, TWEAK-Fn14 inh 91, LMP1 NFkB inh 84, HIF-2a block 79, Peg3 prom inh 89 | HIF-2a inh conf inactive | HIF-1a cs 100
CCn1cc(/C=C/c2cc[n+](C)cc2)c2ccccc21	none
O=C(Nc1cccc(C(=O)O)c1)Nc1cccc2ccccc12	none
COc1ccc(-n2c(SCC(=O)Nc3cc(C)on3)nc3c(c2=O)SCC3)cc1OC	none
